# Laboratory results published in article PMC7862700, “An all-to-all approach to the identification of sequence-specific readers for epigenetic DNA modifications on cytosine”.
# Columns and labels:
# Assay in all cases: DAPPL (digital affinity profiling via proximity ligation, sequencing); 10 mM Tris-HCl pH 7.5, 50 mM NaCl, 1 mM DTT, 4% glycerol, room temperature, 30 min; GST-TFs on glutathione beads, 16-mer random dsDNA library, 0.1% formaldehyde crosslink after washing; high values mean tight binding
# Settings in all cases: protein: recombinant; tags: N-terminal GST; dsDNA, one strand shown
# [1] = molecular target: T1, FLI1 (Homo sapiens, UniProt Q01543 1-452)
# T1 sequence: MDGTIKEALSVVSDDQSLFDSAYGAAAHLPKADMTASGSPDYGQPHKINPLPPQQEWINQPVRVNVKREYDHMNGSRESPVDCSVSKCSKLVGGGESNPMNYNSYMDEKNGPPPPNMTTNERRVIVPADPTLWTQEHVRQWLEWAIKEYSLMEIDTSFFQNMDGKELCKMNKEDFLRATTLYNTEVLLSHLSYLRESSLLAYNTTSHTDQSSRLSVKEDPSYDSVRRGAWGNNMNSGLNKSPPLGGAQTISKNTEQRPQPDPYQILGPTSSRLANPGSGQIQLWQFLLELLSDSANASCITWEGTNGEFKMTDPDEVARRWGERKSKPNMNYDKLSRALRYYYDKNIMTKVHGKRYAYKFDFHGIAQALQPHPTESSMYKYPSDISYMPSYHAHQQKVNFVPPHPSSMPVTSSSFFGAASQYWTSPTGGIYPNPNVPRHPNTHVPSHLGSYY
# How it was run: (§1)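 Pools of DNA-barcoded human transcription factors, expressed in yeast as GST fusions on glutathione beads and combined with a tag-only sample, were incubated with 200 nmole of a 16-mer random double-stranded DNA library. Incubation took 30 min at room temperature in Tris/NaCl/DTT/glycerol buffer and was followed by washing, 0.1% formaldehyde crosslinking, proximity ligation (BsaI/T4 ligase, 1 h, 37 °C), PCR amplification and sequencing on an Illumina NextSeq500. Binding signal is the ratio of a hexamer's read frequency for a factor to its frequency for the tag-only sample.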
# [2] = molecular target: T2, ELK1 (Homo sapiens, UniProt P19419 1-428)
# T2 sequence: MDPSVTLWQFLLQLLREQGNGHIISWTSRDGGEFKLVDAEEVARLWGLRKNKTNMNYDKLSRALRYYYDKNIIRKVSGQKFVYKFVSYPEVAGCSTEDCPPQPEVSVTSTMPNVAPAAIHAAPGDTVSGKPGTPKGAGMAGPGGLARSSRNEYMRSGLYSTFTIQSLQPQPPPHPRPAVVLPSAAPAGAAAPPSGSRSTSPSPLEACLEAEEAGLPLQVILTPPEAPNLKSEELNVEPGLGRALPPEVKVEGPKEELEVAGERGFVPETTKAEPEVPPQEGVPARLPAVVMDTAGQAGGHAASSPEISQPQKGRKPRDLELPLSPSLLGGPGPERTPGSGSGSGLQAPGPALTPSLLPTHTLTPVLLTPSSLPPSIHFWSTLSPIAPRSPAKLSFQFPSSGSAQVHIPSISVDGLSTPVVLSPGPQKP
# How it was run: as §1
# [3] = molecular target: T3, GABPA (Homo sapiens, UniProt Q06546 1-454)
# T3 sequence: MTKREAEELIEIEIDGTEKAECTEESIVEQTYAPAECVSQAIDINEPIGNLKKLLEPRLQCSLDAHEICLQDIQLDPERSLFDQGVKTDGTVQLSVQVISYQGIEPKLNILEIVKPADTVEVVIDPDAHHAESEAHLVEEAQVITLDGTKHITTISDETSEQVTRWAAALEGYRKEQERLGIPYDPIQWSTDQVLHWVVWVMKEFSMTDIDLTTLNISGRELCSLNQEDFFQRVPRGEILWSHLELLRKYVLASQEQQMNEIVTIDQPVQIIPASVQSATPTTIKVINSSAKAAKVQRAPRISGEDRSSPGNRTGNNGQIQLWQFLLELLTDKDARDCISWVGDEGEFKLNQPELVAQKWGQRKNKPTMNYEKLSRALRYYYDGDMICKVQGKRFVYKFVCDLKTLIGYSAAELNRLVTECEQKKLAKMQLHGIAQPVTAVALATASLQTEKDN
# How it was run: as §1
# [4] = molecular target: T4, ERG (Homo sapiens, UniProt P11308 1-479)
# T4 sequence: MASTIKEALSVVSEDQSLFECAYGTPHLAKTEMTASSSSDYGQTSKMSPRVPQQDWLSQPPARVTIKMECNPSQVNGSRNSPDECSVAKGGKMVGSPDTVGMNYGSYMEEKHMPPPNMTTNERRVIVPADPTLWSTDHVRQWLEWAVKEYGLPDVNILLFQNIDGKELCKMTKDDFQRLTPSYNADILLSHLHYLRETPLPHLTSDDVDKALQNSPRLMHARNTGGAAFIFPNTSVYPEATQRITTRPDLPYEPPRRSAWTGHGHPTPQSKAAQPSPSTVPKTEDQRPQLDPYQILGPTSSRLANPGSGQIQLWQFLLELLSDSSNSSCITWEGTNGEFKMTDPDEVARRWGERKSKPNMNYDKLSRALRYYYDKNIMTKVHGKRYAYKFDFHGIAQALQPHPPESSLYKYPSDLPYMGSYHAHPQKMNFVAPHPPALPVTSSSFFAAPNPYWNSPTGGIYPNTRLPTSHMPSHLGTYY
# How it was run: as §1
# [5] = molecular target: ELF1 (Homo sapiens, UniProt P32519 1-619)
# How it was run: as §1
# [6] = molecular target: T5, EHF (Homo sapiens, UniProt Q9NZC4 1-300)
# T5 sequence: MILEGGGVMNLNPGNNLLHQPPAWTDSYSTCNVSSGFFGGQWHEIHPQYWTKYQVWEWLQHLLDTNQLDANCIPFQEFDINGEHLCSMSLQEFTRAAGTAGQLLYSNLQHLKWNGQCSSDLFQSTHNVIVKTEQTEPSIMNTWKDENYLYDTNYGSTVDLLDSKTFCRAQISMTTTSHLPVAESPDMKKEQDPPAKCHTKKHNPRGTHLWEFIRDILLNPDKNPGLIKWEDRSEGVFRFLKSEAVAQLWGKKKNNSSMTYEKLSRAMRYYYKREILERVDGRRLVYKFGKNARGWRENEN
# How it was run: as §1
# [7] = molecular target: SPI1 (Homo sapiens, UniProt P17947 1-270)
# How it was run: as §1
# [8] = molecular target: SPIB (Homo sapiens, UniProt Q01892 1-262)
# How it was run: as §1
# [9] = molecular target: T6, ELK3 (Homo sapiens, UniProt P41970 1-407)
# T6 sequence: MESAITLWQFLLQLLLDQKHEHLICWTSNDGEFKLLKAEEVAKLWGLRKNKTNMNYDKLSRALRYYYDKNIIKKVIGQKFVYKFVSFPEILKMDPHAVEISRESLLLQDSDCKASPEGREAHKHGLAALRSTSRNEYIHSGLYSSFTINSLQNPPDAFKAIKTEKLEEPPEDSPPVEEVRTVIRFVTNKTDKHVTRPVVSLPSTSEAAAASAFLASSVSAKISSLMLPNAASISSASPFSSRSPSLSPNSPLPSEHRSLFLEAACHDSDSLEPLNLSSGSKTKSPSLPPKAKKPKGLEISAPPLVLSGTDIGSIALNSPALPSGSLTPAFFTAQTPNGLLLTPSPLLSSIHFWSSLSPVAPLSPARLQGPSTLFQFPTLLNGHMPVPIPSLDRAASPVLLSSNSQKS
# How it was run: as §1
# Chain of ELF1 (P32519 whole entry): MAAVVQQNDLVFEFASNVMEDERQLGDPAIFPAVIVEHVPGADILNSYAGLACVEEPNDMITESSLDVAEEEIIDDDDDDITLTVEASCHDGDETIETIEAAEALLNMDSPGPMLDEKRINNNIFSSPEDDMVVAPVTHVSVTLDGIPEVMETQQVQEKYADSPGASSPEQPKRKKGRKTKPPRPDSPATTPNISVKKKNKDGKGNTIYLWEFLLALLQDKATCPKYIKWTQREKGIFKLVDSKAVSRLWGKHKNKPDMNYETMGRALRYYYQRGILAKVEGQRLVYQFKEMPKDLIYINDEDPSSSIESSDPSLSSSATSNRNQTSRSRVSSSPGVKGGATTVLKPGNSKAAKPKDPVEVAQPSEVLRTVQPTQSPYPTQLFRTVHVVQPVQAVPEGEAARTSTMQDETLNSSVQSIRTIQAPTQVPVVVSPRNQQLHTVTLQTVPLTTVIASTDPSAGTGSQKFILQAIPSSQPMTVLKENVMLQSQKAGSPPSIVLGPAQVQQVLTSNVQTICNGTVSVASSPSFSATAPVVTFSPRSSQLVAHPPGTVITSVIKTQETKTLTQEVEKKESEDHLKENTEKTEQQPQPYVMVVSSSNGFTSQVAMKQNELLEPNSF
# Chain of SPIB (Q01892 whole entry): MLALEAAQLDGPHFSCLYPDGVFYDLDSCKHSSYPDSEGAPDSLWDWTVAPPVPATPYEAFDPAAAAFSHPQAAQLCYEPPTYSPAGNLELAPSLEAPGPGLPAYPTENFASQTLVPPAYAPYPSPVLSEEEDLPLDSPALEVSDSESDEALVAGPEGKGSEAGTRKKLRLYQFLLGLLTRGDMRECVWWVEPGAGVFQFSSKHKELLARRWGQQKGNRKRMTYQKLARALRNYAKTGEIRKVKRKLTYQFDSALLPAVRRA
sequence,measurement,setting,value
CCGTTC,binding signal,[1],"1.32 fold enrichment (6-mer frequency, TF over GST control)"
same,binding signal,[2],"1.38 fold enrichment (6-mer frequency, TF over GST control)"
same,binding signal,[3],"1.39 fold enrichment (6-mer frequency, TF over GST control)"
same,binding signal,[4],"1.38 fold enrichment (6-mer frequency, TF over GST control)"
same,binding signal,[5],"1.46 fold enrichment (6-mer frequency, TF over GST control)"
same,binding signal,[6],"1.5 fold enrichment (6-mer frequency, TF over GST control)"
same,binding signal,[7],"1.39 fold enrichment (6-mer frequency, TF over GST control)"
same,binding signal,[8],"1.47 fold enrichment (6-mer frequency, TF over GST control)"
same,binding signal,[9],"1.4 fold enrichment (6-mer frequency, TF over GST control)"
